Bioassay records as filed in PubChem BioAssay.
The list is not random: actives were taken first. Their share in the collection is about 3.5%.
GPR151 activ: activators of human GPR151, primary screen, cell-based, PathHunter beta-arrestin, luminescence; G-protein coupled receptor 151 (Homo sapiens), Q8TDV0; PathHunter beta-arrestin GPR151 cells; activation, % at 11.2 µM; actives 1% (n = 650,000); in the data active = activation above about 4.9%
TEAD-YAP inh: TEAD-YAP interaction inhibition, primary screen, TEAD-YAP interaction inhibitor project, luminescence, HEK-TIYL cells; AID 1259422, 2018; inhibition, % at 9.12 µM; TEAD-Gal4/YAP UAS-luciferase luminescence; actives 1.4% (n = 640,000); in the data active = inhibition above about 32%
MITF inh: MITF inhibitors, primary screen, biochemical, AlphaScreen, human; Microphthalmia-associated transcription factor (Homo sapiens), O75030; AlphaScreen MITF homodimerization, bead proximity signal; inhibition, % at 2.6 µM; actives 0.91% (n = 650,000); AID 1259374, 2018; in the data active = inhibition above about 50%
FBW7 act: FBW7 E3 ligase activators, primary screen, biochemical, AlphaScreen, human; normalized activity (activation), % at 26.1 µM; AlphaScreen FBW7–phospho-cyclin E peptide binding, activator screen; actives 0.13% (n = 650,000); F-box/WD repeat-containing protein 7 (Homo sapiens), Q969H0; in the data active = normalized activity above about 1.9%;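 also: purified mutant Fbw7 with reduced substrate affinity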
Target sequence (Q969H0 whole entry, looked up): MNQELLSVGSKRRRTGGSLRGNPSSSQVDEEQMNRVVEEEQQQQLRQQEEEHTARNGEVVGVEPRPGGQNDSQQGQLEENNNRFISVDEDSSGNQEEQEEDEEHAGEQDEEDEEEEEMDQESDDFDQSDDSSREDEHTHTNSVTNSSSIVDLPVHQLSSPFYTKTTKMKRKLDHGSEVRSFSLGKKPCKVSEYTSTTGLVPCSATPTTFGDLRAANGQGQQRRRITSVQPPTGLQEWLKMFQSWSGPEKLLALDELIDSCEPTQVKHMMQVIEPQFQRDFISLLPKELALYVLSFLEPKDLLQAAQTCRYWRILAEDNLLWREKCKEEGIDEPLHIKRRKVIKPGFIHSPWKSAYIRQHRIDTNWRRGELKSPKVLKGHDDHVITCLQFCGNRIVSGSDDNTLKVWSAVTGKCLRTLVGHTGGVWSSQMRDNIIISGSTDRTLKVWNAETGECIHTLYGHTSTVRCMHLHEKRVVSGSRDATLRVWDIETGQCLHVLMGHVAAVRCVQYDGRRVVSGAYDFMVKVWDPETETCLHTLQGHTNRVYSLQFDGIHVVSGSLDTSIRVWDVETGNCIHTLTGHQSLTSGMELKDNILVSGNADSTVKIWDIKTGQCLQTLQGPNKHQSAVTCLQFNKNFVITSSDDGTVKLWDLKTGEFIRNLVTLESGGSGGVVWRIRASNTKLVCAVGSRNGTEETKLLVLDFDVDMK
GPR151 conf act: GPR151 activators, triplicate retest, confirmation, cell-based, PathHunter beta-arrestin, luminescence | AID 1508609, 2020 | GPR151 PathHunter beta-arrestin cells, 90 min; % of EA-reagent control over plate median | shares compounds with GPR151 activ | 6,700 tested, under 10 active | activation, % at 11.2 µM;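 active = mean percent activation across replicates above the confirmation screen cutoff of 4.91%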
GPR119 counter: GPR119 activators in beta-arrestin cells, counter-screen for GPR151 activator project, cell-based, PathHunter beta-arrestin, luminescence, triplicate; shares compounds with GPR151 activ; 90 min; 0 = compound-well median, 100 = enzyme-acceptor control; activation, % at 11.2 µM; actives 0.3% (n = 6,700); AID 1508611, 2020;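 active = mean percent activation in the counterscreen above 29.09%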;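 also: counterscreen on off-target GPR119 to flag nonselective hits from the GPR151 activator screen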
Hits are given with their value.

For CC1(C)CC(=O)C(Sc2ccc(Br)cc2)=C(OC(=O)c2cccs2)C1 the results were GPR151 activ inactive, TEAD-YAP inh inactive, MITF inh inactive and FBW7 act inactive.
Screening CCOc1ccc(CN(C(=O)c2cccs2)C2CCS(=O)(=O)C2)cc1 (stereo unspecified) returned GPR151 activ 6.8, TEAD-YAP inh inactive, MITF inh inactive, FBW7 act inactive, GPR151 conf act inactive and GPR119 counter inactive.
For O=C(Cc1cccs1)NCC1(c2ccc(F)cc2)CC1 the results were GPR151 activ 11.8, TEAD-YAP inh inactive, MITF inh inactive, FBW7 act inactive, GPR151 conf act inactive and GPR119 counter inactive.
For O=C(N/N=C/c1cccnc1)C12CC3CC(CC(C3)C1)C2 the results were GPR151 activ inactive, TEAD-YAP inh inactive, MITF inh inactive and FBW7 act inactive.
`O=C(Nc1ccc(N2CCC(NCCN3CCNC3=O)CC2)cc1)C1CCCC1` gave GPR151 activ 6.3, TEAD-YAP inh inactive, MITF inh inactive, FBW7 act inactive, GPR151 conf act inactive and GPR119 counter inactive.
Cc1ccc(-n2nc(C)cc2/N=C/N(C)C)cc1 was read as GPR151 activ 5.4, TEAD-YAP inh inactive, MITF inh inactive, FBW7 act inactive, GPR151 conf act inactive and GPR119 counter inactive.
`CC1=CC2=NC(=O)/C(=C\c3cc(C)n(-c4cccc(Cl)c4)c3C)C(=N)N2O1` gave GPR151 activ inactive, TEAD-YAP inh inactive, MITF inh inactive and FBW7 act inactive.
`O=C(Cc1ccc(F)cc1)NCCc1nnc2n1CCN(Cc1cc3ccccc3o1)CC2` gave GPR151 activ 5.1, TEAD-YAP inh inactive, MITF inh inactive, FBW7 act inactive, GPR151 conf act inactive and GPR119 counter inactive.
For CCCCN(C)S(=O)(=O)c1ccc(C(=O)Nc2ccc3sc(C)nc3c2)cc1 the results were GPR151 activ 5.2, TEAD-YAP inh 61, MITF inh inactive, FBW7 act inactive, GPR151 conf act inactive and GPR119 counter inactive.
COc1ccccc1N1CCN(C(c2ccc(C)cc2)c2nnnn2Cc2ccco2)CC1 (stereo unspecified) was read as GPR151 activ inactive, TEAD-YAP inh inactive, MITF inh inactive and FBW7 act inactive.
For O=C(O)c1ccc(Nn2c(=S)[nH]c3ccccc3c2=O)cc1 the results were GPR151 activ 5.0, TEAD-YAP inh inactive, MITF inh inactive, FBW7 act inactive, GPR151 conf act inactive and GPR119 counter inactive.
Screening CC(=O)OC(C(=O)NCc1ccco1)c1ccncc1 (stereo unspecified) returned GPR151 activ 11.0, TEAD-YAP inh inactive, MITF inh inactive, FBW7 act inactive, GPR151 conf act inactive and GPR119 counter inactive.
COc1ccccc1N1CCN(C(=O)c2ccc(N3CC4CC(C3)c3cccc(=O)n3C4)c(NC(=O)c3c(F)cccc3F)c2)CC1 (stereo unspecified) was read as GPR151 activ inactive, TEAD-YAP inh inactive, MITF inh inactive and FBW7 act inactive.
Screening COc1cccc(CN2CCN(Cc3cc(Cl)c(O)c(OC)c3)CC2CCO)c1 (stereo unspecified) returned GPR151 activ 6.3, TEAD-YAP inh inactive, MITF inh inactive, FBW7 act inactive, GPR151 conf act inactive and GPR119 counter inactive.
CSCCC(NC(=O)C1CCC(C)CC1)C(=O)NCc1ccccn1 (stereo unspecified) was read as GPR151 activ 5.0, TEAD-YAP inh inactive, MITF inh inactive, FBW7 act inactive, GPR151 conf act inactive and GPR119 counter inactive.
Screening CCOc1cc(CNCCO)cc(Br)c1OC(C)C returned GPR151 activ inactive, TEAD-YAP inh inactive, MITF inh inactive and FBW7 act inactive.
c1ccc2sc(Nc3nc4ccccc4s3)nc2c1 was read as GPR151 activ inactive, TEAD-YAP inh inactive, MITF inh inactive and FBW7 act inactive.
COc1ccc2c(c1)CC(C(=O)Nc1ccc(-c3ccnc(N)n3)cc1O)CO2 (stereo unspecified) was read as GPR151 activ inactive, TEAD-YAP inh inactive, MITF inh inactive and FBW7 act inactive.
CCN(CC)C(=O)COc1cc2oc(=O)c(CC(=O)OC)c(C)c2cc1Cl was read as GPR151 activ 7.1, TEAD-YAP inh inactive, MITF inh inactive, FBW7 act inactive, GPR151 conf act inactive and GPR119 counter inactive.
For CN1CCOCCOCCOCCOCCOCC1 the results were GPR151 activ 6.3, TEAD-YAP inh inactive, MITF inh inactive, FBW7 act inactive, GPR151 conf act inactive and GPR119 counter inactive.
Screening COc1cc(N2CCOCC2)ccc1/C=C1\C(=O)NC(=S)N(c2ccc(F)cc2)C1=O returned GPR151 activ 5.2, TEAD-YAP inh inactive, MITF inh inactive, FBW7 act inactive, GPR151 conf act inactive and GPR119 counter inactive.
For C=CCSc1nnc2c(n1)OC(/C=C/c1ccc([N+](=O)[O-])o1)Nc1ccc(Br)cc1-2 (stereo unspecified) the results were GPR151 activ 9.1, TEAD-YAP inh inactive, MITF inh inactive, FBW7 act inactive, GPR151 conf act inactive and GPR119 counter inactive.
`COC(=O)c1c(NC(=O)CCl)sc(C(=O)Nc2cccc([N+](=O)[O-])c2)c1C` gave GPR151 activ inactive, TEAD-YAP inh inactive, MITF inh inactive and FBW7 act inactive.
`NS(=O)(=O)c1ccc(NC(=S)NCCN2CCCCC2)cc1` gave GPR151 activ 6.3, TEAD-YAP inh inactive, MITF inh inactive, FBW7 act inactive, GPR151 conf act inactive and GPR119 counter inactive.
Screening CCOC(=O)c1c(NC(=O)C2CCCCC2)sc2c1CCN(C(=O)OCC)C2 returned GPR151 activ inactive, TEAD-YAP inh inactive, MITF inh inactive and FBW7 act inactive.
For CC(C)(C)c1ccc(C(=O)N/N=C/c2ccc(O)cc2O)cc1 the results were GPR151 activ inactive, TEAD-YAP inh inactive, MITF inh inactive and FBW7 act inactive.
COc1ccc(C(=O)N2CCN(Cc3cc(OC)c(O)c(OC)c3)CC2)cc1OC was read as GPR151 activ inactive, TEAD-YAP inh inactive, MITF inh inactive and FBW7 act inactive.
For CCC1CN(Cc2nccs2)Cc2ccc(Cl)cc2O1 (stereo unspecified) the results were GPR151 activ inactive, TEAD-YAP inh inactive, MITF inh inactive and FBW7 act inactive.
Screening COc1ccc(C(=O)Nc2nnc(SCC(=O)Nc3cccc(C)c3)s2)cc1 returned GPR151 activ inactive, TEAD-YAP inh inactive, MITF inh inactive and FBW7 act inactive.
Screening CC(C)c1nc2ccc(-c3cnn(-c4cccc(CN5CCOCC5)c4)c3)cc2c(=O)[nH]1 returned GPR151 activ inactive, TEAD-YAP inh inactive, MITF inh inactive and FBW7 act inactive.
